ADAM10 inh – ADAM10 inhibition, QFRET primary screen; actives 0.62% (n = 370,000); O14672; recombinant ADAM10, EDANS/DABCYL FRET peptide cleavage, 3 h; inhibition, % at 7 µM;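 active = inhibition above a per-campaign cutoff equal to the mean of compounds falling between control-based bounds plus 3 SD, cut at about 20% in these data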;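 note: 0% = DMSO wells while the 100% control is not disclosed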
GC-B act – GC-B (human) receptor activation. P20594. HEK293-GC-B cells, CNP EC30, cGMP TR-FRET; 0% at EC30 CNP, 100% saturating CNP. actives 0.11% (n = 370,000). activation, % at 10 µM;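 active = activation at 10 µM reaching about 35% in either raw or pattern-adjusted values, limit read from the data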
ADAM17 inh – inhibits human ADAM17; P78536; recombinant ADAM17, EDANS/DABCYL FRET peptide cleavage; inhibition, % at 6.95 µM; actives 0.83% (n = 370,000); AID 720648;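 active = inhibition above the mean of compounds lying between control limits plus 3 SD, set per campaign, cut at about 8.5% in these data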;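 note: 0% = DMSO-only wells as the low control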
NPR1 activator – GC-A (human) enzyme activation; activation, % at 10 µM; HEK293 GC-A cells, cGMP TR-FRET, EC30 ANP; 0% at EC30 ANP, 100% saturating ANP; actives 0.14% (n = 370,000); P16066; in the data active = activation above about 40%
ADAM10 confirm – confirmation of inhibitors of human ADAM10. AID 743208. shares compounds with ADAM10 inh. actives 1% (n = 2,100). inhibition, % at 6.95 µM. ADAM10 QFRET peptide cleavage, EDANS fluorescence;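 active = inhibition above about 20% chosen separately for each screening run, limit read from the data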;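 note: 0% = DMSO wells and 100% = marimastat wells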
ADAM17 ctr – inhibits human ADAM17 in ADAM10 exosite counter-screen; shares compounds with ADAM10 inh; ADAM17 QFRET peptide cleavage, EDANS fluorescence; inhibition, % at 6.95 µM; actives 0.5% (n = 2,100);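 active = mean triplicate inhibition above the solvent-only control wells' mean plus 3 SD, cut at about 12% in these data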;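 note: 0% = DMSO wells and 100% = marimastat wells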
* marks the source's active call; other numbers are inactive results; / = no result shown; ! = not confirmed by another sample. This is a sample that favours compounds with a hit; in the whole collection about 1.3% have one here.

SMILES	ADAM10 inh	GC-B act	ADAM17 inh	NPR1 activator	ADAM10 confirm	ADAM17 ctr
CCOc1ccc(OCCC(=O)OCC(=O)Nc2ccc(C)c(S(=O)(=O)N3CCCCC3)c2)cc1	23*	3	8	0	8	2
COc1ccc(NC(=O)CSc2ccc3nnc(-c4ccccn4)n3n2)cc1OC	7	-5	-5	1	/	/
Cn1c(=O)c2c(nc(N3CCCCC3)n2CC(O)COc2ccccc2)n(C)c1=O (centres undefined)	21*	-1	0	-6	-1	0
Cc1[nH]n(-c2ccc([N+](=O)[O-])cc2)c(=O)c1C=NCCN1CCN(C(=O)c2ccccc2)CC1	21*	3	8	0	2	-1
CCN(CC)C(=O)CN1CCN(Cc2ccc3c(c2)OCO3)CC1	2	-1	-1	3	/	/
Cc1cc(C)cc(NC(=S)N2CCN(c3ncccn3)CC2)c1	35*	5	1	-1	2	0
COc1ccc(NC(=S)NC23CN4CN(CN(C4)C2)C3)cc1	83*	4	1	0	1	0
CCC(NS(=O)(=O)c1ccc(C)cc1)C(=O)N1CCN(c2ccccn2)CC1 (centres undefined)	80*	7	-1	-2	2	1
COc1ccc(C)cc1NS(=O)(=O)c1ccc(NC(=O)CN(c2cc([N+](=O)[O-])ccc2C)S(C)(=O)=O)cc1	23*	-1	9.1*	-1	5	1
O=C(NC(NC(=S)Nc1cccc(C(=O)O)c1)C(Cl)(Cl)Cl)OCc1ccccc1 (centres undefined)	-3	-2	-1	2	/	/
CC(=NNC(=S)Nc1ccccc1)c1ccccn1	26*	3	13*	3	48*	43*
CCOC(=O)c1c(CN2CCN(c3ccccc3)CC2)oc2cc(Br)c(O)cc12	21*	-10	7	-7	5	2
O=c1cc(CCc2ccccc2)oc2cccc(O)c12	-10	1	-3	2	/	/
Cc1[nH]c2ccccc2c1C(=O)COC(=O)C1CC(=O)N(Cc2ccccc2)C1 (centres undefined)	8	1	-1	-1	/	/
COC(=O)[C@]12C[C@H](CC(=O)NCCc3ccccc3OC)C(=O)N(Cc3ccco3)C1=C[C@H](C(C)(C)C)O[C@@H]2C	6	-10	1	-16	/	/
COc1ccccc1C(=O)Nc1ccc(C)cc1C(=O)c1ccccc1	21*	-2	7	2	1	1
CCc1nc2c(OCCOC)cccn2c1N(C)C(=O)c1ccc(C)cc1	-12	-1	-5	4	/	/
O=S(=O)(c1ccc2c(c1)OCCO2)N1CCN(S(=O)(=O)c2ccccn2)CC1	-6	0	-3	-2	/	/
CCOc1ccc2nc(COC(=O)c3cccc([N+](=O)[O-])c3)c(C(C)=O)[n+]([O-])c2c1	-11	-4	-11	-4	/	/
COC(=O)C[C@H]1CC[C@H]2[C@H](COc3ccc(NS(=O)(=O)c4ccccc4C)cc3C(=O)N2C)O1	0	-1	-1	5	/	/
O=C1c2cccc(OCc3ccc(F)cc3)c2CCN1Cc1ccccc1	20*	-1	5	4	4	2
Cc1ccc(OCc2nnc(SCC(=O)Nc3ccc(OCc4ccccc4)cc3)n2-c2ccc(Cl)cc2)cc1	-3	-1	-1	0	/	/
CCOc1cc(S(=O)(=O)Nc2ccc(CC)cc2)ccc1Cl	25*	14	6	3	4	1
CCCCOc1ccccc1C(=O)NNC(=S)NC(=O)c1ccccc1[N+](=O)[O-]	27*	1	8	-2	7	2
CC(=O)c1cccc(NC(=O)C(C)OC(=O)CCn2c(C)csc2=O)c1 (centres undefined)	-1	1	-2	0	/	/
SMILES	ADAM10 inh	GC-B act	ADAM17 inh	NPR1 activator	ADAM10 confirm	ADAM17 ctr
Cn1c(=O)c2[nH]c(SCc3cccnc3)nc2n(C)c1=S	3	-2	-3	-1	/	/
Cc1ccnc(NCc2cccc3ccccc23)c1	23*	-2	2	-4	2	0
Cc1ccccc1Cn1cc(S(=O)(=O)CC(=O)Nc2nccs2)c2ccccc21	23*	-1	2	-10	4	0
CC(C)(C)NC(=O)[C@@H]1C[C@@H]2CCCC[C@@H]2CN1C[C@@H](O)[C@H](Cc1ccccc1)NC(=O)[C@H](CC(N)=O)NC(=O)c1ccc2ccccc2n1	26*!	0	8	0	2	0
O=C(Nc1ccccc1)c1ccc(-c2ccccc2Cl)o1	20*	9	4	0	6	2
CCOC(=O)C1=C(C)Nc2ccccc2N/C1=N\S(=O)(=O)c1cccc(Cl)c1	-6	2	-1	-4	/	/
CSc1nc2cc(Oc3cccc(Cl)c3Cl)c(Cl)cc2[nH]1	20*	-5	7	0	8	2
Cc1cc(C)cc(-n2c(SCC(=O)Nc3cccc(S(=O)(=O)NC4=NCCCCC4)c3)nc3ccccc3c2=O)c1	26*	6	6	0	4	1
CC(=O)NC(CC(=O)Nc1ccc2c(c1)OCCO2)c1ccccc1 (centres undefined)	6	2	-2	-6	/	/
CCNc1nc(NC(C)C)nc(SCCOc2ccc(C)cc2)n1	24*	2	7	6	7	1
COc1ccc(NC(C)C(=O)Nc2ccc(C(C)(C)C)cc2)cc1Cl (centres undefined)	27*	1	7	-3	7	1
COc1cc(O)c2c(=O)c3c(O)ccc(O)c3oc2c1	83*	-12	2	4	3	0
COc1ccc(Cl)cc1NS(=O)(=O)c1ccc(S(=O)(=O)N2CCCC2)cc1	20*	-5	2	-5	1	0
Cc1[nH]n2c(=O)cc(-c3ccc([N+](=O)[O-])cc3)nc2c1-c1ccccc1	23*	3	8	-2	2	1
COc1ccc(OC)c(CN2C(=O)CN(S(C)(=O)=O)CC2(C)c2nnnn2C2CCCC2)c1 (centres undefined)	-8	2	-8	-4	/	/
O=C(C(=Cc1ccc(O)cc1)c1ccccc1)c1ccccc1	30*	-11	8	-8	8	2
CCCN1CNc2c(c(=O)[nH]c(=S)n2CCc2cccc(Cl)c2Cl)C1	-14	-4	-8	-2	/	/
